These results are taken from PubChem BioAssay AID1053 (University of Pittsburgh Molecular Library Screening Center, 2008).

The structures appear in SMILES notation. Several values for one entry are separate records, joined by “and”; a condition that tells them apart may be missing. Equal entries are not always repeated. Unmarked numbers belong to inactive results. How the calls were made is not given here.

The target of this experiment is Serine/threonine-protein kinase PLK1 (Homo sapiens) (UniProt P53350). Nature of the experiment: Plk1 polo box domain binding inhibitors, SAR follow-up, biochemical, fluorescence polarization, purchased analogs (AID 1053). To be noted: Plk1 PBD fluorescence polarization peptide binding; at 20 µM; stronger effect = higher value.
Serine/threonine-protein kinase PLK1 (Homo sapiens), sequence (P53350 whole entry, looked up, the tested form may be a part): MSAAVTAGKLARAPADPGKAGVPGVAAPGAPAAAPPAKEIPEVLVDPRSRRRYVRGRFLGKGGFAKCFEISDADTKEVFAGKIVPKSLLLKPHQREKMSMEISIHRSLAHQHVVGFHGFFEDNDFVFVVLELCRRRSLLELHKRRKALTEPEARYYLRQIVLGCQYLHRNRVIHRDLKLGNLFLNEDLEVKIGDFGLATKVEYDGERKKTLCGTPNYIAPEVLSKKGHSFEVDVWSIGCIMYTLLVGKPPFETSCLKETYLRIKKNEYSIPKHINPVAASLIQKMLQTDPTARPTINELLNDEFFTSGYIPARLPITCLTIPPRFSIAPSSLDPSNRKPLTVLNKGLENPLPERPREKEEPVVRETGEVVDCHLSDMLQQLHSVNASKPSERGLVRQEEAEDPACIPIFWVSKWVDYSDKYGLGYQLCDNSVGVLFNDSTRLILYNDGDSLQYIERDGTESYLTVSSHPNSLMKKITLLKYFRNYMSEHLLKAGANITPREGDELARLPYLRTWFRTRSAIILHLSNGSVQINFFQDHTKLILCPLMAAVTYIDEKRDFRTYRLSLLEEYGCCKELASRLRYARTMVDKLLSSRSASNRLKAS
In the case of `Cc1ccc(C(=O)CN2C=CC(=C(O)NCc3ccccc3)C=C2)cc1`, the inhibition is -52.1%.

As to `CCOC(=O)c1ccc(N=Cc2c(O)n(-c3cccc(C)c3)c(=O)[nH]c2=O)cc1`, the inhibition was -57.1%.

On to `CCOc1ccc(-c2nc3c(=O)n(C)c(=O)nc-3n(C)n2)cc1OC`, for which the inhibition was 34.4%.

For `CCn1nc(-c2ccccc2C)nc2c(=O)n(C)c(=O)nc1-2`, the inhibition is 2.2% and 21.7%.

For `CCCOC(=O)c1ccc(NC(=O)c2ccc(C)c(I)c2)cc1`, the inhibition was -23.6%.

`CC(=O)N(CN1C(=O)c2ccc([N+](=O)[O-])cc2C1=O)c1ccc(Oc2ccccc2)cc1`: the inhibition was -28.5%.

With `CC(=O)N(/N=C1\Sc2ccccc2C1=O)c1ccccc1I`, the inhibition is -47.1%.

Take `CC(=O)N(CN1C(=O)c2ccccc2C1=O)c1ccc(Oc2ccccc2)cc1`: the inhibition was -50%.

`CCOC(=O)c1ccc(N=Cc2c(O)n(-c3ccc(C)cc3)c(=O)[nH]c2=O)cc1`: the inhibition was -22.9%.

Take `CC(=O)N(/N=C1\Sc2ccccc2C1=O)c1ccccc1`: the inhibition is 24.7%.

Turning to `COc1ccc(-c2nc3c(=O)n(C)c(=O)nc-3n(C)n2)cc1OC`, the inhibition is 1.9%.

Consider `Cc1ccc(N(CN2C(=O)c3ccc([N+](=O)[O-])cc3C2=O)C(=O)C(c2ccccc2)c2ccccc2)cc1`, for which the inhibition is -39.6%.

As to `CCOC(=O)c1ccc(NC(=O)C2CCC(C(C)(C)C)CC2)cc1` (configuration not stated), the inhibition was 8.43%.

In the case of `CC(=O)N(/N=C1\Sc2ccccc2C1=O)c1ccc(Br)cc1`, the inhibition was 34.2%.

For the compound `CC(=O)N(CN1C(=O)c2ccccc2C1=O)c1cc(C)ccc1C`, the inhibition is -34.4%.

Consider `CCOC(=O)c1ccc(NC(=O)C2CCCCC2C(=O)O)cc1` (configuration not stated), for which the inhibition is -39.1%.

`CC(=O)N(CN1C(=O)c2ccccc2C1=O)c1ccccc1Cl`: the inhibition was -37.3% and -49.8%.

For `CCOC(=O)c1ccc(NC(=O)C2CCC(C)CC2)cc1` (configuration not stated), the inhibition is -28.3%.

`COc1ccc(-c2nnc3[nH]c(=O)n(C)c(=O)c3n2)cc1OC`: the inhibition was -22.8% and -20.3%.

Turning to `CC(=O)N(/C=C1\Sc2ccccc2C1=O)c1ccc(C)cc1`, the inhibition is -201% and -215% and -234%.

As to `CCCCCCC(=O)N(CN1C(=O)c2ccccc2C1=O)c1ccccc1`, the inhibition was -23.4%.

On to `CC(=O)N(/N=C1\Sc2ccccc2C1=O)c1cccc(C)c1`, for which the inhibition is 20.1%.

As to `CC(=O)N(CN1C(=O)c2cc(Cl)c(Cl)cc2C1=O)c1ccc(C)c(Cl)c1`, the inhibition is -45.5%.

Regarding `CC(=O)N(CN1C(=O)c2ccccc2C1=O)c1cc(Br)ccc1C`, the inhibition is -56.1%.

For the compound `CCOC(=O)c1ccc(NC(=O)C2OCCc3ccccc32)cc1` (configuration not stated), the inhibition was -101%.

Consider `CCn1nc(-c2ccccc2Br)nc2c(=O)n(C)c(=O)nc1-2`, for which the inhibition is 34.5%.

For `CCCCCC(=O)N(CN1C(=O)c2ccccc2C1=O)c1ccccc1OC`, the inhibition is -35.4%.

As for `CCOC(=O)c1ccc(NC(=O)C2Oc3ccccc3OC2C)cc1` (configuration not stated), the inhibition was -28.8%.

As to `CCOc1cc(-c2nnc3[nH]c(=O)n(C)c(=O)c3n2)ccc1OC(C)C`, the inhibition is 15.8%.

As to `CN(C)c1ccc(-c2nnc3c(n2)c(=O)n(C)c(=O)n3C)cc1`, the inhibition was -22%.

Take `CC(=O)N(/N=C1\Sc2ccccc2C1=O)c1ccccc1Cl`: the inhibition was -48.1%.

In the case of `CCn1nc(-c2ccc(OC)cc2)nc2c(=O)n(C)c(=O)nc1-2`, the inhibition is 28%.

With `COc1ccc(N(/N=C2\Sc3ccccc3C2=O)C(C)=O)cc1`, the inhibition is 30.5%.

As to `CC(=O)N(CN1C(=O)c2ccccc2C1=O)c1ccccc1C`, the inhibition was -32.5% and -28.6%.

As for `COc1ccc(-c2nnc3[nH]c(=O)n(C)c(=O)c3n2)cc1`, the inhibition is -45.9% and -39.6%.

Turning to `CC(=O)N(CN1C(=O)c2ccccc2C1=O)c1ccc(C)cc1`, the inhibition was -31.4%.

With `CCOC(=O)c1ccc(N=Cc2c(O)n(Cc3ccccc3)c(=O)[nH]c2=O)cc1`, the inhibition is -22.9%.
